Source: PubChem BioAssay (NCATS)
Results filed as inconclusive are left out. Entries that show only a call come without a potency. A number with no mark means an inactive call. Calls of active or inactive are those of the source. Calls follow the shape of the full dose curve.

test: Cytotoxicity counterscreen for inhibitors of SARS-CoV-2 cell entry (AID 1645845); conditions: cell viability (SARS-CoV-2 entry assay cells); series mostly up to 57.1 µM; activity change, negative = cytotoxicity: at the top concentration; also: nearly all actives have a fitted effect of over 50% in size
How it was run: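 After a 15 min room-temperature ATPLite 1step step, luminescence reflected ATP remaining in HEK293-ACE2 cells exposed to compound for 1 h plus 48 h at 37 C, with percent activity set by cell and no-cell controls.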

| Compound | Potency | activity change, negative = cytotoxicity | outcome |
| --- | --- | --- | --- |
| CN(CCOc1ccc(NS(C)(=O)=O)cc1)CCc1ccc(NS(C)(=O)=O)cc1 | inactive | – | – |
| C[C@H]1c2cccc(O)c2C(O)=C2C(=O)[C@]3(O)C(O)=C(C(N)=O)C(=O)[C@@H](N(C)C)[C@@H]3[C@@H](O)[C@@H]21 | – | -4.83% | – |
| CC/C=C(\C(=O)N[C@@H]1C(=O)N2C(C(=O)OCOC(=O)C(C)(C)C)=C(COC(N)=O)CS[C@H]12)c1csc(N)n1 | – | – | inactive |
| COc1ccc2nc(S(=O)Cc3ncc(C)c(OC)c3C)[nH]c2c1 (configuration not stated) | – | 1.44% | – |
| O=C1[C@H](CC[C@H](O)c2ccc(F)cc2)[C@@H](c2ccc(O)cc2)N1c1ccc(F)cc1 | inactive | – | – |
| O=C(c1ccccc1)c1ccc2n1CCC2C(=O)O (configuration not stated) | inactive | – | – |
| C[C@@H]1C[C@H]2[C@@H]3CCC4=CC(=O)C=C[C@]4(C)[C@@]3(F)[C@@H](O)C[C@]2(C)[C@@]1(O)C(=O)CO | inactive | – | – |
| Cc1ccccc1C(OCCN(C)C)c1ccccc1 (configuration not stated) | – | 3.09% | – |
| COc1ccccc1OCC(O)COC(N)=O (configuration not stated) | – | – | inactive |
| Nc1nc2c(ncn2COCCO)c(=O)[nH]1 | inactive | – | – |
| COc1ccccc1Oc1c(NS(=O)(=O)c2ccc(C(C)(C)C)cc2)nc(-c2ncccn2)nc1OCCO | – | 2.56% | – |
| CNCCCC1c2ccccc2C=Cc2ccccc21 | – | -12.9% | – |
| COc1cc2nc(N3CCN(C(=O)C4COc5ccccc5O4)CC3)nc(N)c2cc1OC (configuration not stated) | – | – | inactive |
| CC(C)NCC(O)COc1cccc2[nH]ccc12 (configuration not stated) | – | – | inactive |
| Cc1nccn1CC1CCc2c(c3ccccc3n2C)C1=O (configuration not stated) | – | – | inactive |
| O=P(O)(O)C(O)(Cc1cccnc1)P(=O)(O)O | inactive | – | – |
| CCCCN1C[C@H](O)[C@@H](O)[C@H](O)[C@H]1CO | – | -3.25% | – |
